The whole screen tested about 340,000 compounds, of which about 2,100 (0.62%) were called active. These entries were drawn from the full list. Potency and affinity values are given separately. Values without a mark were called inactive.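 The calls were made as follows: active = first-screen hits whose inhibition reached a set limit at any dose in the follow-up dose series; inconclusive = inhibition above the set first-screen limit but never retested; inactive = the rest.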

For this assay, the target named is Rac GTPase-activating protein 1 (Homo sapiens) (UniProt Q9H0H5). Put plainly: MgcRacGAP GTPase-activating activity inhibitors, confirmation, biochemical, ADP Hunter fluorescence, primary and confirmatory (AID 624330).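 Also: fluorescence reports GDP produced by GAP-driven GTP hydrolysis.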 The note with it: MgcRacGAP-stimulated Rac1 GTP hydrolysis, at 30 µM, active compounds read high, GST-tagged Rac1 F28L mutant substrate.
Sequence of Rac GTPase-activating protein 1 (Homo sapiens) (Q9H0H5 whole entry, looked up): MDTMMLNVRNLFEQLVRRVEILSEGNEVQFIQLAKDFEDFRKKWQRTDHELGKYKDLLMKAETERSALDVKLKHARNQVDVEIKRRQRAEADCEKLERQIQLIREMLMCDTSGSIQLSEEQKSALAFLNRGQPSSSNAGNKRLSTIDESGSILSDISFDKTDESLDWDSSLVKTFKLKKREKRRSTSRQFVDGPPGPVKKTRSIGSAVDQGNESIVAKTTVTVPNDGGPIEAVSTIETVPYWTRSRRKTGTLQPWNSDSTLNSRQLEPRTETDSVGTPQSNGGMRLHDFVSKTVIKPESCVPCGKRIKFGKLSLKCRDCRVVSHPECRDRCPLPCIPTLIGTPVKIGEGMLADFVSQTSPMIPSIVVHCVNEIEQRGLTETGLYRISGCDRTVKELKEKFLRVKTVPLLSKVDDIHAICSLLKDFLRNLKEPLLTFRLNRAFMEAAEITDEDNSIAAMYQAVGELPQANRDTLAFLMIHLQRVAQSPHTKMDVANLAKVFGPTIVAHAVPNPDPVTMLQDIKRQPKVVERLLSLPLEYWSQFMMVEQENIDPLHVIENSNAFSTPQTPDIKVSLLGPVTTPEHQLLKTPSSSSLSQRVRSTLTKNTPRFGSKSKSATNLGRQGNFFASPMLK
`COc1cc(OC)cc(C(C(=O)NCc2ccccc2)N(Cc2ccco2)C(=O)c2ccno2)c1` (stereo not given): the inhibition is 5.98%.

In the case of `CCc1cc2c(C)ccc(C)c2nc1SCC(=O)Nc1c(C)[nH]c(=O)[nH]c1=O`, the inhibition is -14.5%. In the case of `CCOC(=O)/C(=N\Nc1ccccc1)P(=O)(c1ccccc1)c1ccccc1` it was 5.15%. In the case of `COc1ccc(C(CNC(=O)CSc2ccccc2C)N(C)C)cc1` (stereo not given) it was 6.46%. In the case of `COC(=O)c1c(NC(=O)CSc2nnnn2-c2ccccc2)sc2c1CCC(C(C)(C)C)C2` (stereo not given), the inhibition was 5.4%.

With `CC1CCCC=CC2CC(OC(=O)CN(C)C)CC2C(O)C=CC(=O)O1` (stereo not given), the inhibition was 3.18%. In the case of `CC1CCC/C=C/C(=O)c2c(O)cc(O)cc2CC(=O)O1` (stereo not given) it was -7.81%; in that of `Cc1ccccc1NC(=O)/C(C#N)=C\c1cccnc1`, 16.7%; in that of `COc1ccccc1NC(=O)/C(C#N)=C/c1cccnc1`, 4.24%. Regarding `CCCOc1ncnc2c1[nH]c1ccc(OC)cc12`, the inhibition is 5.1%.

Take `Cc1cc(O)ccc1NC(=S)NC(=O)c1cncc(Br)c1`: the inhibition was 11%.

With `CC(C)CCNC(=O)c1cccc(C(=O)NCCC(C)C)c1`, the inhibition was 9.34%. The figure for `COc1cc(/C=N/N=C(\N)c2nonc2N)cc(OC)c1O` is 19.5%; for `Cc1ccc(/C=N/N=C/c2ccc(C)cc2)cc1` it is 4.21%. In the case of `COc1ccc(/C=N/N=C(\N)c2nonc2N)cc1OC`, the inhibition is 0.88%. The figure for `N/C(=N\N=C\c1cccc(O)c1)c1nonc1N` is 7.37%; for `C(=N\N=C\c1ccccc1)/c1ccccc1` it is 5.71%. In the case of `COc1ccc(/C=N/N=C(\N)c2nonc2N)cc1` it was 6.95%; in that of `COc1ccc(C(=O)NN=C2CCCC2)cc1OC`, -4.29%; in that of `CC(C)NC(=O)N(C)C[C@H]1Oc2ccc(NC(=O)Cc3ccccc3)cc2C(=O)N([C@H](C)CO)C[C@@H]1C`, -4.37%.

For the compound `O=C(Nc1ccc(Cl)c(Cl)c1)N1N=CCC1c1ccccc1` (stereo not given), the inhibition is 0.69%. Regarding `COc1ccc(-c2cc(C(F)F)n3ncc(C(=O)Nc4c(C)n(C)n(-c5ccccc5)c4=O)c3n2)cc1`, the inhibition is 5.73%. The figure for `COc1ccccc1NS(=O)(=O)c1cc(NC(=S)NCCN2CCOCC2)ccc1N1CCOCC1` is 21.5%; for `Cc1ccc(S(=O)(=O)N2CCCCC2)cc1NC(=O)C1=NN(c2ccccc2)C(=O)CC1` it is 4.16%. For `c1ccc(OCc2nc3ccccc3s2)cc1`, the inhibition is 7.47%. `Fc1ccc(OCc2nc3ccccc3s2)cc1`: the inhibition is 3.88%.

On to `O=c1oc2ccccc2c(O)c1Sc1c(O)c2ccccc2oc1=O`, for which the inhibition was 16.1%.

With `COc1cc(C(=O)NCCCCc2ccccc2)cc(OC)c1OC`, the inhibition is 5.47%. The figure for `COc1ncnc2c1ncn2CCCNCc1ccccn1` is 12.9%.

In the case of `COC(=O)C(NC(C)=O)(Nc1sc2c(c1C(N)=O)CCCC2)C(F)(F)F` (stereo not given), the inhibition is 4.3%. The figure for `Cn1c(-c2ccc(F)cc2)cnc1NCc1ccccc1F` is 25.9%. The figure for `Cn1c(-c2ccccc2)cnc1NCc1cc(Cl)ccc1O` is 31.7%; for `Cn1c(-c2ccc(F)cc2)cnc1NCc1ccc(F)cc1F` it is 29.6%. For `Cc1ccc(CNc2nc3ccccc3n2C)o1`, the inhibition is 8.19%. In the case of `COc1ccc(CNc2ncc(-c3ccccc3)n2C)c2ccccc12` it was 23.6%; in that of `COc1ccc(CNc2ncc(-c3ccc(Cl)cc3)n2C)c(OC)c1OC`, 16.9%; in that of `COc1ccc(CNc2ncc(-c3cccc([N+](=O)[O-])c3)n2C)c(OC)c1OC`, 28.9%. In the case of `COc1ccccc1CNc1ncc(-c2ccc(F)cc2)n1C` it was 28.3%; in that of `COc1ccc(CNC(=O)c2ccc(Cn3nc(C)c([N+](=O)[O-])c3C)o2)cc1`, 5.77%; in that of `Cc1cc(C)c(SSc2nnnn2-c2ccccc2)c(C)c1`, 27.2%.

In the case of `CC1CN(C(=O)CCNC(=O)c2ccccc2Cl)CC(C)O1` (stereo not given), the inhibition was 4.76%.

For the compound `COC(=O)[C@H](C(C)C)N(Cc1ccccc1)S(=O)(=O)CCN1CCN(c2ccccc2)CC1`, the inhibition was 3.71%. For the compound `Cc1c(Br)c([N+](=O)[O-])nn1CC(=O)Nc1nccs1`, the inhibition was -2.73%. In the case of `COc1ccc(S(=O)(=O)NC(CC(=O)NC2CCCC2)c2ccco2)cc1` (stereo not given) it was 5.91%.

In the case of `O=C(C1CCN(S(=O)(=O)c2cccc3nsnc23)CC1)N1CCc2ccccc2C1`, the inhibition was -5.35%. In the case of `Cn1c(-c2ccc(F)cc2)cnc1NCc1ccccc1` it was 25.3%. On to `Cn1c(-c2ccc(F)cc2)cnc1NCc1ccc(C#N)cc1`, for which the inhibition was 24.6%.

In the case of `O=C1C=CC(=O)N1c1ccccn1`, the inhibition is 7.4%. The figure for `O=C(c1ccccc1)c1ccccc1N1C(=O)C=CC1=O` is 17.1%; for `COc1cc(N2C(=O)C=CC2=O)c(OC)cc1Cl` it is -11.4%. Take `COc1ccc(N2C(=O)C3CC(C)=C(C)CC3C2=O)c(OC)c1` (stereo not given): the inhibition was 0.34%. In the case of `CCCc1cc(=O)[nH]c(SCC(=O)Nc2ccc(C)c(S(=O)(=O)N3CCCCC3)c2)n1` it was 6.98%; in that of `COc1cccc(OC)c1C(=O)N1CCN(c2ccccn2)CC1`, 6.84%; in that of `COC(=O)c1c(NC(=O)c2cccnc2)sc(C(=O)N(C)C)c1C`, 4.99%. In the case of `COc1ccc(-c2c(-c3ccc(O)cc3O)n[nH]c2C(F)(F)F)cc1` it was 9.47%. The figure for `COc1ccc(-c2cc3cc(OC)c(OC)cc3c(C)n2)cc1C` is 6.32%; for `COc1ccc(-c2nc(N)ncc2-c2ccccc2OC)c(O)c1` it is 5.57%; for `COc1ccc(-c2cc(-c3ccccc3O)[nH]n2)cc1OC` it is 13.3%.

For the compound `COc1ccccc1-c1c(-c2ccc(O)cc2O)n[nH]c1C(F)(F)F`, the inhibition was 13.8%. The figure for `COc1ccc(-c2cc3cc(OC)c(OC)cc3c(C)n2)cc1` is 6.65%; for `COc1ccc(-c2cncnc2-c2ccc(OC)cc2O)cc1` it is 2.33%. In the case of `COc1ccc(-c2cc(-c3ccc(OC)c(OC)c3)n[nH]2)c(O)c1` it was 8.89%; in that of `COc1ccc(CNC(=O)C2CCCN(c3nn4c(=O)cc(C)nc4s3)C2)cc1` (stereo not given), 12.2%.

As to `CC1C2Cn3c(nc4ccccc43)C1N(C(C)C)O2` (stereo not given), the inhibition is 10.4%.

For the compound `Nc1ccc(C(=O)O)cc1S(=O)(=O)O`, the inhibition is 14.3%. Regarding `CCOC(=O)c1cnc2c(Cl)c(Cl)ccc2c1NCCN1CCOCC1`, the inhibition was 8.14%.

For `O=C(NC(=S)Nc1ccccc1Br)C1CCCCC1`, the inhibition is 13%. In the case of `CCCN(CC(=O)Nc1ccccc1C)C(=O)C1CCN(S(=O)(=O)c2ccc3c(c2)OCCO3)CC1` it was 4.31%; in that of `O=C(CCc1ccccc1)n1nc(-c2ccccc2)nc1NCc1ccco1`, 7.46%. In the case of `COc1ccc(-c2nc(C(=O)O)cs2)cc1OC`, the inhibition is -2.83%. In the case of `COc1ccc(-c2nc(CCl)cs2)cc1OC` it was 1.88%.

Turning to `CCOc1ccc(-c2cc(C(=O)OC)[nH]n2)cc1`, the inhibition was 0.73%.

Take `CN(C)S(=O)(=O)c1ccc(C(=O)Nc2cccc(S(=O)(=O)NC3=NCCC3)c2)cc1`: the inhibition was 3.74%. As to `O=[N+]([O-])c1ccc(N2CCN(c3cccc(Cl)c3)CC2)cn1`, the inhibition was 8.34%. Consider `Cn1c(-c2ccccc2)c(C(=O)CCl)c2ccccc21`, for which the inhibition is -6.3%. The figure for `Cn1c(-c2ccccc2)c(C(=O)CC#N)c2ccccc21` is 5.99%; for `COc1cc(-c2cc(C(=O)O)c3cc4ccccc4cc3n2)cc(OC)c1OC` it is 11.4%; for `CCOc1ccc2nc(-c3ccc(OC)c(OC)c3)cc(C(=O)O)c2c1` it is 11.1%.

For the compound `COc1ccc(-c2cc(C(=O)Nc3ccc(S(N)(=O)=O)cc3)c3ccccc3n2)cc1OC`, the inhibition was -3.78%. In the case of `COc1ccc(-c2cc(C(=O)Nc3ccc(C(N)=O)cc3)c3ccccc3n2)cc1OC`, the inhibition is 12.9%. Regarding `O=C(Nc1ccc(NC(=O)C2CC2)cn1)c1ccccc1`, the inhibition was 9.99%. For the compound `COc1ccccc1-c1noc(-c2ccccc2C(=O)NCc2ccco2)n1`, the inhibition was 4.73%. The figure for `Cc1ccc(C)n1CCN1CCN(S(=O)(=O)c2ccc(F)cc2F)CC1` is 4.22%; for `S=c1[nH]nc(-c2ccco2)n1/N=C/c1c(Cl)cccc1Cl` it is 8.7%. In the case of `S=c1[nH]nc(-c2ccco2)n1/N=C/c1ccccc1Cl` it was 14.4%. For `S=c1[nH]nc(-c2ccco2)n1/N=C/c1ccc(Cl)c(Cl)c1`, the inhibition is 7.47%.

As to `S=c1[nH]nc(-c2ccco2)n1/N=C/c1cccc(Cl)c1`, the inhibition is 12%. `COc1cccc(NC(=O)CN(C)C(=O)CSc2nc3ccccc3s2)c1`: the inhibition was -3.45%. In the case of `CCOc1ccc(N2C(=O)CC(NCCc3ccc(S(N)(=O)=O)cc3)C2=O)cc1` (stereo not given) it was 9.91%. The figure for `O=C(O)[C@H]1CCCC[C@H]1C(=O)Nc1ccc(S(=O)(=O)N2CCCCC2)cc1` is 6.35%.

As to `CCOc1ccc(/C=N/NC(=O)c2ccc(Cn3cc(Br)cn3)o2)cc1`, the inhibition was -8.44%. In the case of `CC(=O)C(=Nc1ccc(Cl)cc1Cl)NNc1cccc(Cl)c1`, the inhibition is 22.6%. The figure for `c1ccc(Oc2cccc(OCCCCN3CCCC3)c2)cc1` is 18.1%; for `Clc1cccc(OCCCN2CCCC2)c1Cl` it is 19%. In the case of `CCN1CCN(Cc2ccc(OCc3ccccc3)c(OC)c2)CC1` it was 14.4%; in that of `COC(=O)c1ccccc1OCCN1CCCCCC1`, 24.5%. The figure for `CC1CN(CCOc2cccc(Oc3ccccc3)c2)CC(C)O1` (stereo not given) is 19.8%; for `CCC(=O)c1ccccc1OCCCN1CCC(Cc2ccccc2)CC1` it is 16.5%.

For the compound `CC1CC(C)CN(CCOc2cccc(Cl)c2Cl)C1` (stereo not given), the inhibition was 18.8%. The figure for `CCOc1ccccc1OCCN1CCC(Cc2ccccc2)CC1` is 11.1%.

The values are drawn from PubChem BioAssay AID624330 (Southern Research Specialized Biocontainment Screening …, 2012).
